The whole screen tested about 400,000 compounds, of which about 2,100 (0.53%) were called active. About 14% were inconclusive and are not listed. How the calls were made is not given here. Many of the other results were omitted from the sample, so actives are more common in it than they were.

Drawing on ChEMBL document CHEMBL1201862, “PubChem BioAssay data set” (2004), this text covers Potency for 64 molecules.

For the assay, the target named is Ataxin-2 (Homo sapiens) (UniProt Q99700). Nature of the assay: qHTS for Inhibitors of ATXN expression. It is filed as functional. Background: qHTS replaces the single test concentration by a dilution series.
Ataxin-2 (Homo sapiens), sequence (Q99700 whole entry): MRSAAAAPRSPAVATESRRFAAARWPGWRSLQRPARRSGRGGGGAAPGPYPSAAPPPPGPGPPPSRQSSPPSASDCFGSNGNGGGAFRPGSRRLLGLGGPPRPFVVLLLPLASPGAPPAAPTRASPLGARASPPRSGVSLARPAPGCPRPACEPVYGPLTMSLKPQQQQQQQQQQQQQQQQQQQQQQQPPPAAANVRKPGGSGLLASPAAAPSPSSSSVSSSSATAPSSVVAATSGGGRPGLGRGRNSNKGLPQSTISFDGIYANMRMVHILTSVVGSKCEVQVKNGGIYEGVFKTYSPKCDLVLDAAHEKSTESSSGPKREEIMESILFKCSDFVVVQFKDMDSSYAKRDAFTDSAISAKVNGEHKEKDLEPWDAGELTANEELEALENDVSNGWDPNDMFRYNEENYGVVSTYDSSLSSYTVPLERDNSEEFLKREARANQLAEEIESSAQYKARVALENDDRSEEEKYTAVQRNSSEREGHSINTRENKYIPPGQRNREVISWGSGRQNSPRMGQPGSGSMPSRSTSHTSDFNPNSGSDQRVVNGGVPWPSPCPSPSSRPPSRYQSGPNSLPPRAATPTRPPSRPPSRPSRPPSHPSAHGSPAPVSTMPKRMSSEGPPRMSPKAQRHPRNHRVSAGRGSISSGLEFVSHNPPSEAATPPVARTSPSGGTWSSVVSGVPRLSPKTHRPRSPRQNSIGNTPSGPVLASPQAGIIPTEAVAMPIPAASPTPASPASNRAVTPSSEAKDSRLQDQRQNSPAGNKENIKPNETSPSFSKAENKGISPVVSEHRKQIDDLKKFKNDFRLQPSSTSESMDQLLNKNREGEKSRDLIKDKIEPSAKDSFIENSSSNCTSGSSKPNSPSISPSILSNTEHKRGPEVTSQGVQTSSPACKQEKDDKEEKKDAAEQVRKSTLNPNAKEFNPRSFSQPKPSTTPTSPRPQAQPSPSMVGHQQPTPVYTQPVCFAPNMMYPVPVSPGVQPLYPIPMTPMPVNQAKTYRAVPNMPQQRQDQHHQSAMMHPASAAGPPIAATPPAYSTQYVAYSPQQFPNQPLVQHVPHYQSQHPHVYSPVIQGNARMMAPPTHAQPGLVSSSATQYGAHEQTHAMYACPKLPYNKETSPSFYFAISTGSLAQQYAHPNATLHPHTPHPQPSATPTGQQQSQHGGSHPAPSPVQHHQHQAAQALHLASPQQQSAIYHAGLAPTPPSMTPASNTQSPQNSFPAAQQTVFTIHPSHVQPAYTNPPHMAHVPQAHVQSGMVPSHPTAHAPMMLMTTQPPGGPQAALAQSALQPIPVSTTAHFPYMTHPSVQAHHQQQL
Take `CCOc1ccccc1-n1c(C)cc(C=O)c1C`: the Potency result is “inactive”.

For `CCOc1cc(/C=N/NC(=O)Nc2ccccc2)ccc1O`, the Potency result was “inactive”.

As for `CCCCn1/c(=N\C(=O)c2ccco2)c(C(=O)OCC)cc2c(=O)n3cccc(C)c3nc21`, the Potency result was “inactive”.

Consider `COc1ccc(C(=O)c2sc3nc(C)cc(-c4cccs4)c3c2N)cc1`, for which the Potency result was “inactive”.

Take `NC(=S)N/N=C1\CCOc2ccc(Cl)cc21`: the Potency is 22.4 µM (active).

In the case of `CCc1cc2c(CN3CCN(Cc4ccccc4)CC3)cc(=O)oc2cc1O`, the Potency result was “inactive”.

As for `COCCCNc1nc2c(-c3cccc(C)c3)nnn2c2ccccc12`, the Potency result is “inactive”.

`CN(Cc1ccc(Cl)s1)C(=O)CCl`: the Potency was 23.8 µM (active).

With `COc1cc(/C=C/C(=O)Nc2ccc(S(=O)(=O)Nc3onc(C)c3C)cc2)cc(OC)c1OC`, the Potency result is “inactive”.

Regarding `N#Cc1cccc(Cn2cc(C(F)(F)F)ccc2=O)c1`, the Potency entry was “inactive”.

Consider `N#C/C(=C/c1ccc(-c2ccc(Br)cc2)o1)C(=O)NC1CCCCC1`, for which the Potency result is “inactive”.

Consider `Cc1cc2[nH]c3c4ccccc4nc(C)c3c2cc1C`, for which the Potency is 28.2 µM (active).

Regarding `Cn1c(=O)nc2n(Cc3ccccc3)c3ccccc3cc-2c1=O`, the Potency entry is “inactive”.

As to `CC(=O)/N=c1\c(C#N)cc2c(=O)n3ccccc3nc2n1Cc1ccccc1`, the Potency result was “inactive”.

As to `O=C1Nc2cc(C(=O)N3CCC(N4CCCCC4)CC3)ccc2S/C1=C\c1ccccc1`, the Potency is 39.8 µM (active).

With `CN1C(=O)c2cccc3c(N)ccc(c23)C1=O`, the Potency entry was “inactive”.

Take `CN(C)CCNC(=O)c1cccc(-c2cnc3c(NC=O)cc(-c4ccc(F)cc4)cn23)c1`: the Potency is 35.5 µM (active).

For the molecule `CCOC(=O)/C(=C\c1ccccc1)C(=O)CCN1CCOCC1`, the Potency is 42.3 µM (active).

On to `NC(Cc1ccc(F)cc1)c1csc(Nc2ccc(C(F)(F)F)cn2)n1` (centres undefined), for which the Potency was 35.5 µM (active).

For `Cc1ccc(S(=O)(=O)N2CCCCC2)cc1C(=O)N(C)CC(=O)Nc1ccc(Cl)c(C(F)(F)F)c1`, the Potency is 35.5 µM (active).

`COC(=O)C1=CN(C(C)C)C=C(C(=O)OC)C1c1cc(Br)c(OC)c(OC)c1`: the Potency entry was “inactive”.

With `O=C(O)C(c1ccccc1)N1C(=O)/C(=C\c2ccc(O)c(O)c2)SC1=S` (centres undefined), the Potency was 39.8 µM (active).

`CCOC(=O)N1CCN(C(=O)c2cccn3c(=O)c4cc(Br)ccc4nc23)CC1`: the Potency entry was “inactive”.

For `Cc1nc2ccccc2c2oc(C(=O)N3CCC(N4CCCCC4)CC3)cc12`, the Potency was 5.62 µM (active).

On to `CC(NC(=O)OC(C)(C)C)C(=O)Oc1ccc2ccc(=O)oc2c1` (centres undefined), for which the Potency entry is “inactive”.

For `CCOc1ccc2[nH]c3ccc4nonc4c3c2c1`, the Potency result is “inactive”.

Regarding `O=c1oc2cc(O)ccc2cc1-c1nc2ccccc2o1`, the Potency result is “inactive”.

`Cc1cccc(N2C(=O)/C(=C\Nc3ccccc3)c3ccccc3C2=O)n1`: the Potency entry was “inactive”.

Take `CCN1CCN(C(c2cccs2)C(C)NC(=O)C(C)C)CC1` (centres undefined): the Potency entry is “inactive”.

Regarding `Cc1nnc(NC(=O)CSc2nnc(-c3ccco3)n2C(C)C)s1`, the Potency result was “inactive”.

Turning to `Cc1[nH]c(N=Nc2ccccc2)nc1N=Nc1ccccc1`, the Potency is 20 µM (active).

In the case of `Cc1cc(C(F)(F)F)c2c(N)c(C(=O)Nc3cc(C)on3)sc2n1`, the Potency result was “inactive”.

Regarding `CCCCNC(=O)C1(NC(=O)Nc2ccccc2)CCCCC1`, the Potency result is “inactive”.

In the case of `Cc1ccc(S(=O)(=O)N2CCN(C(=O)COC(=O)Cc3ccc(Cl)cc3)CC2)c(C)c1`, the Potency entry is “inactive”.

Turning to `COCC(C)NC(=O)c1cnn2c(C(F)F)cc(-c3ccccc3)nc12` (centres undefined), the Potency result was “inactive”.

Regarding `CCCCN(C(=O)NC(=O)C1=C(N2CCOCC2)/C(=C/c2ccccc2)CC1)S(C)(=O)=O`, the Potency entry is “inactive”.

For the molecule `CCNc1cccc2c1C(=O)N(C)C2=O`, the Potency entry was “inactive”.

With `CC(=O)c1ccc(OCC(=O)OC(C)C(=O)NC2CCCCC2)cc1` (centres undefined), the Potency entry is “inactive”.

Take `COc1cccc(NC(=O)C2CCOC2=O)c1` (centres undefined): the Potency entry was “inactive”.

With `CC(=O)N(Cc1ccccc1)c1ncc2c(n1)c(=O)c(C#N)c1ccccn12`, the Potency result is “inactive”.

Regarding `CN(C)c1ccc(/C=C/c2ccc3ccccc3n2)cc1`, the Potency entry was “inactive”.

On to `CCCCc1cc(=O)oc2cc(OCC(=O)Nc3cccnc3)c(Cl)cc12`, for which the Potency result was “inactive”.

Take `CCCc1cc(C(=O)Cc2nc3ccccc3s2)c(O)cc1O`: the Potency result is “inactive”.

Consider `C/C(=N\NC(=O)CN1CCN(c2ccc(F)cc2)CC1)c1ccco1`, for which the Potency result was “inactive”.

As to `OC(CNc1ccnc2cc(Cl)ccc12)CNC1CCCCC1` (centres undefined), the Potency was 39.8 µM (active).

For the molecule `COc1ccc(N(Cc2cc(O)nc3ccccc23)C(=O)CCl)cc1`, the Potency was 39.8 µM (active).

On to `CC(C)Cc1nc2sc3c(SCC(N)=O)ncnc3c2c2c1CCC2`, for which the Potency entry was “inactive”.

For `CCc1cccc(NC(=O)CCS(=O)(=O)c2ccc(Br)cc2)c1`, the Potency entry is “inactive”.

`FC(F)(F)c1ccc(Cl)c(-n2c(S)nnc2-c2cc(C3CC3)[nH]n2)c1`: the Potency entry is “inactive”.

`Cc1ccccc1N1CCN(Cc2nc(Cc3ccccc3)no2)CC1`: the Potency result is “inactive”.

Take `Cc1cc(/C=C(\C#N)C(=O)NCc2cccs2)c(C)[nH]1`: the Potency result was “inactive”.

Turning to `N#Cc1c(N2CCCC2)ccc(Br)c1Cl`, the Potency result is “inactive”.

For `COc1cccc(-c2ccc3c(N)c(C(=O)Nc4ccc(Cl)cc4F)sc3n2)c1`, the Potency entry was “inactive”.

On to `CN(CCC#N)C(=O)COC(=O)c1c2c(nc3ccccc13)/C(=C/c1ccco1)CC2`, for which the Potency entry was “inactive”.

As to `CCCCCc1c(-c2ccccc2OC)ncn1CCc1ccccc1OC`, the Potency was 31.6 µM (active).

Regarding `Fc1ccc(N2CCN(C(S)=NCc3ccco3)CC2)cc1`, the Potency result is “inactive”.

For `Cc1csc(N2CCN(c3cc4c(cc3Cl)nc(-c3ccncc3)n4CCCN3CCCC3)CC2)n1`, the Potency was 35.5 µM (active).

With `Nc1c(C(=O)CSc2ncccn2)c(=O)[nH]c(=O)n1C1CC1`, the Potency entry is “inactive”.

On to `Oc1nccc(SCc2ccc(Cl)cc2Cl)n1`, for which the Potency result was “inactive”.

Consider `CCN=C(S)N1CCN(S(=O)(=O)c2ccc(C)c(C)c2)CC1`, for which the Potency result was “inactive”.

`COCc1cc(C)nc2sc(C(=O)Nc3ccc(C(C)=O)cc3)c(N)c12`: the Potency entry was “inactive”.

With `Cc1ccc(C)c(NC(=O)CCNS(=O)(=O)c2ccc3nc(O)oc3c2)c1`, the Potency result was “inactive”.

Consider `CCCC(=O)NCn1nnc(-c2ccc(Cl)cc2)n1`, for which the Potency entry is “inactive”.

For the molecule `O=c1c(O)c(-c2ccc(O)c(O)c2)oc2cc(O)ccc12`, the Potency result is “inactive”.
